Out of some 400,000 compounds screened, about 2,100 (0.53%) were called active. Inconclusive results (about 14%) are left out. The sample holds actives, similar compounds and a random draw of the others, so the mix is not that of the screen. No rule for the calls is given here.

Chain of Ataxin-2 (Homo sapiens) (Q99700 whole entry): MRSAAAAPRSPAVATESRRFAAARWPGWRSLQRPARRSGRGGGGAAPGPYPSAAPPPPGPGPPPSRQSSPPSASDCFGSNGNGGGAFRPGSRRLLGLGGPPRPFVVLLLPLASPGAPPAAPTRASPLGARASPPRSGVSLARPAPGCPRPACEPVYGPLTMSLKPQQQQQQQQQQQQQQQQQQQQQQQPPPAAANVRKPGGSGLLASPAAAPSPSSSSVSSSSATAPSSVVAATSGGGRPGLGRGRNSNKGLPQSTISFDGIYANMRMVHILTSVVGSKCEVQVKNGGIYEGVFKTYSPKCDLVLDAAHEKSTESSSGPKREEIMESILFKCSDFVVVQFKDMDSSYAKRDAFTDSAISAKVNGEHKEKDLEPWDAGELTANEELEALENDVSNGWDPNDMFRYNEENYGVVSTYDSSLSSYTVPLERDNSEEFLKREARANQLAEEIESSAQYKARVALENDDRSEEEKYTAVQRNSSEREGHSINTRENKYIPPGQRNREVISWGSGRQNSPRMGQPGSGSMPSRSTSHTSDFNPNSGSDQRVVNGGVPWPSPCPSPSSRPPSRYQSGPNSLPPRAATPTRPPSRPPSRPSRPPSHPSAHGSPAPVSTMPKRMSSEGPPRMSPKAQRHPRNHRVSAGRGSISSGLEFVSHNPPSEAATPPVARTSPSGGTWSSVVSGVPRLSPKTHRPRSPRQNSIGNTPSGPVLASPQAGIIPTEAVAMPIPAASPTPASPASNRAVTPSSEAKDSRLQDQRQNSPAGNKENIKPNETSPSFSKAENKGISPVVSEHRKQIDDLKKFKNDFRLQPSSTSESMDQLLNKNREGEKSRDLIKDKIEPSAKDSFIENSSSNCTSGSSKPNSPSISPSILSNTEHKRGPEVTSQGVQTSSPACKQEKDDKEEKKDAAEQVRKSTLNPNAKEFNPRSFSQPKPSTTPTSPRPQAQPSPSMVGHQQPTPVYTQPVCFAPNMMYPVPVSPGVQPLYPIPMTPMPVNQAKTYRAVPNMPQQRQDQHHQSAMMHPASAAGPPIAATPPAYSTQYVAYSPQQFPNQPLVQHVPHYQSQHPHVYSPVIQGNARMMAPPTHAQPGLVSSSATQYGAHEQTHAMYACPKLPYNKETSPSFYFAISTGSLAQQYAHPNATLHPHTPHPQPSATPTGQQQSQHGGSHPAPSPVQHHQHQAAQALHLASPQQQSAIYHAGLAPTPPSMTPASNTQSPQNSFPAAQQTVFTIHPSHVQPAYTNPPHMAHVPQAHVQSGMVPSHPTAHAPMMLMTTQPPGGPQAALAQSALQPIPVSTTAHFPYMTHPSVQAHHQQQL

The assay addresses Ataxin-2 (Homo sapiens) (UniProt Q99700). The assay can be described thus: qHTS for Inhibitors of ATXN expression. It is filed as functional. In general terms: Quantitative high-throughput screening tests each substance at several concentrations.
With `C#CCOc1ccc(C2C3=C(CCCC3=O)N(CC(=O)O)C3=C2C(=O)CCC3)cc1Br`, the Potency result is “inactive”.

As for `CC[n+]1c(C=C2C=CN(C)C=C2)ccc2cc(C)ccc21`, the Potency is 10 µM (active).

Regarding `CSc1ccccc1NC(=O)c1cc(CC(C)C)on1`, the Potency result is “inactive”.

Consider `O=C(/C=C/Sc1ccccc1)c1ccc(Cl)cc1`, for which the Potency is 11.2 µM (active).

As to `CCc1ccc2oc(-c3ccc(OC)cc3)cc(=Nc3cccc(C(=O)O)c3)c2c1`, the Potency result is “inactive”.

As for `C[C@@H]1CN([C@H](C)CO)C(=O)c2cccc(NC(=O)Nc3ccc(F)cc3)c2O[C@H]1CN(C)C(=O)Nc1ccc(C(F)(F)F)cc1`, the Potency is 28.2 µM (active).

As to `CCc1cc2cc(C)ccc2nc1SCC(=O)NC1CCCC1`, the Potency entry was “inactive”.

In the case of `COc1ccccc1OCc1ccc(C(=O)Nc2ccccc2)cc1`, the Potency entry was “inactive”.

On to `CCOC(=O)C1=C(NC(=O)c2cc(S(=O)(=O)N3CCOCC3)ccc2C)Nc2ccccc2N=C1CC`, for which the Potency result is “inactive”.

Take `Oc1ccc(/C=C/c2ccnc3ccccc23)cc1`: the Potency entry was “inactive”.

As for `CCOC(=O)N(C)[C@H]1C[C@H]2c3[nH]c4ccccc4c3CCN2C[C@H]1[C@H](C)O`, the Potency entry was “inactive”.

For the compound `Cc1ccc(F)cc1NC(=O)N1CCCN(c2ccc(C(F)(F)F)cn2)CC1`, the Potency result was “inactive”.

Regarding `COCCn1c(N)c(C(=O)NCC2CCCO2)c2nc3ccccc3nc21` (centres undefined), the Potency entry was “inactive”.

For `Cc1ccc(-n2nc3c(=O)n(CC(=O)NC4CCCCC4)nc(C)c3c2C)cc1`, the Potency result was “inactive”.

`O=C(Nc1ccc(S(=O)(=O)Nc2nccs2)cc1)c1nn(-c2ccccc2)ccc1=O`: the Potency result is “inactive”.

On to `COCCN1C=C(C(=O)OC)C(c2ccccc2C(F)(F)F)C(C(=O)OC)=C1`, for which the Potency result is “inactive”.

Consider `CO/N=C(\Cn1ncc(N2CCOCC2)c(Br)c1=O)c1ccc(Cl)cc1`, for which the Potency result was “inactive”.

`COc1cc(C2C=C(c3cccs3)Nc3ncnn32)cc(OC)c1OC` (centres undefined): the Potency entry is “inactive”.

With `Cc1cc(Br)ccc1NC(=O)CNC(=O)c1cnn(C)c1`, the Potency entry is “inactive”.

Regarding `CC1CCCN(C(=S)SCC(=O)c2cc(Br)cc(Br)c2O)C1` (centres undefined), the Potency entry is “inactive”.

For `COc1ccc(OC)c(C2c3c(-c4ccc(Br)cc4)n[nH]c3C(=O)N2c2ccc(Cl)cc2)c1` (centres undefined), the Potency was 39.8 µM (active).

Regarding `CCN(CCNCC(O)COc1ccccc1C(C)C)c1cccc(C)c1` (centres undefined), the Potency was 39.8 µM (active).

With `COc1ccc(NC(=O)c2sc3nc(C)c(C(=O)Nc4ccc(C)cc4C)c(-c4ccccc4Cl)c3c2N)cc1`, the Potency result is “inactive”.

For `CCC1CCCCN1Cc1nc2c(c(=O)n(C)c(=O)n2C)n1CCCc1ccccc1` (centres undefined), the Potency entry was “inactive”.

`CCCCC[C@@H](C)N1C[C@@H](COCc2ccccc2)Oc2cc(N3CC[C@@H](O)C3)ccc2S1(=O)=O`: the Potency was 25.1 µM (active).

As to `CC(=O)Nc1cc2ccc(OC(C)=O)cc2oc1=O`, the Potency entry is “inactive”.

As for `CCN(CC)c1ccc2cc(-c3nc4ccccc4[nH]3)c(=O)oc2c1`, the Potency entry is “inactive”.

For the compound `O=C(C[n+]1ccc2c(c1)nnn2-c1ccccc1)c1ccc(Cl)cc1`, the Potency result was “inactive”.

On to `CC(C)(C)c1ccccc1NC(=O)c1cnn2c(C(F)F)cc(-c3ccccc3)nc12`, for which the Potency result is “inactive”.

Turning to `Cc1ccc2nc3c(cc(C#N)c(=O)n3-c3nccs3)c(=O)n2c1`, the Potency result was “inactive”.

With `Cc1csc(N2CCN(c3cc4c(cc3Cl)nc(-c3ccncc3)n4CCCN3CCCC3)CC2)n1`, the Potency was 35.5 µM (active).

Regarding `COc1ccc(N(CC(=O)Nc2ccccc2Cl)S(=O)(=O)c2ccc(C)cc2)cc1OC`, the Potency result is “inactive”.

Regarding `COc1ccccc1CCNC(=O)C(=O)NCC1OCCN1S(=O)(=O)c1ccc([N+](=O)[O-])cc1` (centres undefined), the Potency entry was “inactive”.

Take `O=C(/C=C/c1cn(CC(O)CN2CCc3ccccc32)c2ccccc12)c1ccc(Br)cc1` (centres undefined): the Potency result was “inactive”.

As to `CCOc1ccc(CN(C)C(=O)CCl)cc1`, the Potency is 12.6 µM (active).

As to `CCn1cc(C2C3=C(O)CCCC3=NC(C)=C2C(=O)Nc2ccc(Br)cn2)c(C)n1` (centres undefined), the Potency entry is “inactive”.

For the compound `Cc1noc(C)c1CSCC(=O)Nc1ccc(S(C)(=O)=O)cc1`, the Potency entry was “inactive”.

With `Cc1ccc(Cl)c(OCCCCN(C)Cc2ccccc2)c1`, the Potency is 28.2 µM (active).

Turning to `CCCOc1ccc(C(=O)NNC(=S)NC(=O)CC)cc1`, the Potency was 31.6 µM (active).

On to `Cc1cc(NC(=O)CCN2CCC(C)CC2)ccc1Br`, for which the Potency result was “inactive”.

Turning to `COc1ccc(-c2cc3ccc(O)cc3oc2=O)cc1`, the Potency entry was “inactive”.

On to `Cc1ccc(NCc2nnc(SCC(=O)O)n2-c2ccc(C)cc2)cc1`, for which the Potency result is “inactive”.

`COC(=O)c1c(NC(=S)NC(=O)c2ccco2)sc2c1CCCC2`: the Potency result was “inactive”.

As to `Nc1c(C(=O)NCc2ccccc2)c2nc3ccccc3nc2n1CCCN1CCOCC1`, the Potency entry was “inactive”.

As for `CCCN1C(=O)/C(=C/c2c(N3CCNC(=O)C3CC(=O)OCC)nc3c(C)cccn3c2=O)SC1=S` (centres undefined), the Potency entry was “inactive”.

Take `COCCNC(=S)N/N=C/c1ccc2c(c1)OCCO2`: the Potency result was “inactive”.

Consider `O=C(Cn1c(SCCOc2ccc(Cl)cc2)nc2ccccc21)N1CCCCC1`, for which the Potency was 39.8 µM (active).

Regarding `CN(C(=S)NC(=O)C12CC3CC(CC(C3)C1)C2)c1ccc(O)cc1`, the Potency entry was “inactive”.

In the case of `CCOC(=O)c1sc(-c2cccc(C(F)(F)F)c2)nc1O`, the Potency entry was “inactive”.

As to `CCN1/C(=C/c2ccc3cc(C)ccc3[n+]2CC)Sc2ccccc21`, the Potency is 14.1 µM (active).

Consider `Cc1ccc(-c2nc3ccccc3c(=O)o2)cc1`, for which the Potency entry is “inactive”.

As to `Cc1cccn2c(=O)c3cc(C(=O)NCC4CCCO4)c(=N)n(Cc4ccc(F)cc4)c3nc12` (centres undefined), the Potency result is “inactive”.

Take `CCOc1ccc(N(C)S(=O)(=O)c2ccc3ncc(C(=O)NCC(OC)OC)c(O)c3c2)cc1`: the Potency result is “inactive”.

For the compound `COc1ccccc1Cc1c(C2CCCCC2)nc2ccc(C)cn12`, the Potency was 20 µM (active).

With `COc1cc(/C=N/NC(=O)Nc2cccc3nsnc23)cc(OC)c1OC`, the Potency entry is “inactive”.

As for `CCOc1ccccc1/N=c1\oc2cc(O)ccc2cc1C(=O)NCC1CCCO1` (centres undefined), the Potency entry is “inactive”.

Turning to `O=[N+]([O-])c1ccc(-c2csc(N3CCCCCC3)n2)cc1`, the Potency result is “inactive”.

Take `CCNc1nc(-c2sc(NC(=O)C(C)(C)C)nc2C)c(-n2cc(-c3ccccc3)nn2)s1`: the Potency was 15.8 µM (active).

Take `COc1cccc2sc(N(CCCN(C)C)C(=O)C(c3ccccc3)c3ccccc3)nc12`: the Potency is 39.8 µM (active).

As to `CC[C@H](CO)Oc1cc(NCc2ccc(Cl)c(Cl)c2)c2ncn(C(C)C)c2c1`, the Potency was 35.5 µM (active).

For `O=c1c2cc(F)ccc2sn1-c1ccc(F)cc1`, the Potency was 35.5 µM (active).

As to `Cc1ccc(-c2nn(-c3ccccc3)cc2/C=C(\C#N)c2cccc(C#N)c2)o1`, the Potency result was “inactive”.

Regarding `CCN(CC(=O)NCc1ccc(F)cc1)C(=O)/C=C/c1cccs1`, the Potency result is “inactive”.

Take `C=CCNC(=O)c1c(N)n(-c2cccc(S(N)(=O)=O)c2)c2nc3ccccc3nc12`: the Potency result is “inactive”.

The values above are taken from ChEMBL document CHEMBL1201862, “PubChem BioAssay data set” (2004).
